HT1080 IDH1KD tx: toxicity to HT-1080 IDH1 knockdown cells (counter line). HT-1080 IDH1 knockdown viability, ATP luminescence, 48 h. actives 2% (n = 360,000). Potency, µM (series often up to 46.1 µM), without a hit: at the top dose activity, negative = toxicity, most hits filed as cytotoxic;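 further: potency means the concentration at half of the fitted maximal effect; 0% = DMSO wells and -100% = cell-free medium wells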
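After a 2 h attachment period, IDH1KD HT-1080 cells took pin-transferred compound for 48 h at 37 °C; ATP-based luminescence after 10 min room-temperature reagent incubation reported viability.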
IL-1B inflam inh: blocks inflammasome-driven IL-1 beta release; THP-1 LPS/ATP IL-1B secretion, AlphaLISA, 16 h; hits give low values; actives 4.7% (n = 360,000); activity change, % at 57.5 µM; AID 743279; in the data active means activity change below about -50%; inconclusive means mostly about -30% to -49%
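THP-1 cells pretreated 1 hr with compounds (up to 57.5 uM final), then stimulated with LPS (250 ng/mL final) plus ATP (1.25 mM final); secreted IL-1B measured by AlphaLISA after 16 hr, decreased signal indicating inhibition.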
TDP1 cell noCPT: qHTS for Inhibitors of human tyrosyl-DNA phosphodiesterase 1 (TDP1): qHTS in cells in absence of CPT | AID 686978, 2013 | Potency, µM (doses to about 46.2 µM), inactives show at the top dose activity change, negative = growth inhibition, usual class: inhibitors | DT40 Tdp1-/- hTDP1 cells, no CPT, ATP luminescence, 48 h | actives 15% (n = 420,000); further: potency means the concentration at half of the fitted maximal effect; nearly all actives have a fitted effect of over 55% in size
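Growth kinetics read by CellTiter-Glo luminescence after ≥48 hr at 37 °C. Cells: DT40 Tdp1-/- stably carrying human TDP1, 400 per well, compound exposure in the absence of CPT (DMSO vehicle).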
HT1080NT lethal: kills 2HG-producing HT-1080-NT fibrosarcoma cells. HT-1080-NT fibrosarcoma viability, CellTiter-Glo ATP luminescence, 48 h. Potency, µM (top dose mostly 46.1 µM), without a hit: top-dose activity, negative = less viability, most hits filed as cytotoxic. actives 1.6% (n = 360,000). AID 686970;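 further: NT is the 2HG producing partner of a matched IDH1 knockdown line; potency means the concentration at half of the fitted maximal effect; 0% = DMSO-treated cells and -100% = media-only wells without cells; nearly all actives have a fitted effect of over 55% in size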
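Compounds were tested in concentration-response format on HT-1080-NT cells for 48 hours at 37 degrees C. Cell viability came from CellTiter-Glo luminescence; curves were classified by r2, response magnitude and activity.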
TDP1 cell CPT: DT40-hTDP1 cell growth loss with CPT | chicken DT40 Tdp1-/-;hTDP1 cells + 20 nM CPT, ATP luminescence, 48 h | Potency, µM (doses to about 46.2 µM), for the others: at the top dose activity change, negative = growth inhibition, usual class: inhibitors | actives 12% (n = 420,000); further: potency means the concentration at half of the fitted maximal effect; nearly all actives have a fitted effect of over 55% in size
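Cell growth measured by CellTiter-Glo luminescence after a minimum 48 h, 37 C compound exposure with 20 nM CPT in Tdp1-knockout DT40 cells stably expressing hTDP1, seeded 400/well; qHTS titration format.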
* hit, by the source's call; i = inactive; ? = inconclusive; · = not tested or not shown; [ ] = dose if it differs, or a comment. An excerpt weighted towards active compounds, which were near 19% of everything screened. Unless noted, the call rests on the fitted dose curve; in most records, active means well fitted curve in the direction sought with a large enough effect; inconclusive means small, poorly fitted or top-dose-only effect, or another doubt; inactive means no such curve, though single readings can be large; an effect the other way counts as inactive or inconclusive. Unless noted, on the % scale 0 is the no-effect control and ±100 the full control effect.

SMILES | HT1080 IDH1KD tx | IL-1B inflam inh | TDP1 cell noCPT | HT1080NT lethal | TDP1 cell CPT
O=C(Oc1ccc(Br)cc1C(=S)N1CCOCC1)c1ccc([N+](=O)[O-])cc1[N+](=O)[O-] | ? | -91.6* | ? | ? | 20.6µM*
Cc1ccc(NC(=O)Cn2c(=O)n(CCCCC(=O)NCc3ccco3)c(=O)c3ccccc32)cc1 | 0.6% | -17.5 | 14.6µM* | 0.0% | ?
Cc1cc(C)cc(Cn2cc(CN3CC(N4CCN(C)CC4)CS3(=O)=O)nn2)c1 (stereo not given) | 3.8% | -5.9 | -16.4% | 10.2% | 9.1%
CCCOc1ccc(C(O)C(CN2CCOCC2)c2ccccc2)cc1 (stereo not given) | 0.8% | -1.6 | -11.8% | -0.9% | 9.8%
CCOc1ccc(-n2c(SCc3ccc(C(=O)OC)o3)nc3c([nH]c4ccccc43)c2=O)cc1 | · | · | ? | · | 23.1µM*
Cc1cccc(NS(=O)(=O)c2c(C)noc2C)c1 | 2.2% | -3.1 | 1.9% | 10.9% | 7.9%
O=C(Nc1ccccc1)c1ccc(NC2CCCCC2)c(S(=O)(=O)N2CCOCC2)c1 | -11.6% | -52.4* | ? | -2.5% | ?
COc1ccc(NC(=S)NCCSc2ccc(C)cc2)c(OC)c1 | ? | ? | ? | -11.1% | ?
CN(C)c1cccc(C(=O)N2CCCC(CCC(=O)NCc3ccccc3F)C2)c1 (stereo not given) | ? | -16.0 | ? | ? | ?
Cc1ccccc1-c1cc(C(=O)NCc2cccc(C(F)(F)F)c2)nn1CC1CC(c2cccc([N+](=O)[O-])c2)=NO1 (stereo not given) | 3.3% | -0.6 | 23.1µM* | 0.0% | ?
CN(Cc1ccco1)c1nc(-c2ccccc2C(F)(F)F)nc2ccccc12 | · | · | -18.6% | · | ?
O=C(CN1CCN(C(=O)c2ccc(OCc3cn4ccccc4n3)cc2)CC1)Nc1cccc(F)c1 | -13.9% | -18.3 | 14.6µM* | 7.31µM* | 23.1µM*
CC(C)NC(=S)NNc1nc2ccccc2s1 | -6.6% | 2.6 | 2.91µM* | -8.4% | 1.46µM*
CCOc1ccc(/C=C/c2[nH]c(=O)[nH]c(=O)c2[N+](=O)[O-])cc1 | 9.6% | 16.2 | -1.1% | 21.3% | -8.7%
CC(C)Sc1nc2sc3c(c2c(=O)n1-c1ccccc1)CCCC3 | · | · | 18.4µM* | · | ?
O=C(Cn1cncn1)N/N=C/c1cccc(Cl)c1 | 13.8% | 4.5 | -13.4% | 9.9% | 7.9%
Cc1c(Cl)cccc1NC(=O)C(=O)NNC(=O)c1ccccc1F | -24.5% | -29.0 | ? | ? | ?
COc1c(OC(C)=O)ccc(/C=C/c2ccc3cccc(OC)c3n2)c1[N+](=O)[O-] | ? | -84.5* | 18.4µM* | ? | 25.9µM*
O=C(CCN1CCN(Cc2ccccc2)CC1)Nc1ccc(OCc2ccccc2)cc1 | -20.5% | 0.0 | 14.6µM* | -13.3% | ?
CC1(C)CC(=O)C2=C(C1)C(c1cn(-c3ccccc3)nc1-c1ccccc1)C(C#N)=C(N)O2 (stereo not given) | ? | -56.3* | ? | ? | ?
CCOc1ccc(-c2[nH]ncc2Oc2cccc(OC)c2)c(O)c1 | ? | -4.9 | ? | ? | ?
Cc1ccc(-c2cnc(C(O)c3ccc(Cl)cc3C)[nH]2)cc1 (stereo not given) | -21.2% | -17.9 | ? | -18.6% | 23.1µM*
COc1ccc(-n2cc(-c3ccc(OC(F)F)cc3)[n+]3c2CCCCC3)cc1 | -24.6% | ? | 0.82µM* | -27.2% | 1.3µM*
Cc1cccc(C(=O)N[C@H](C(=O)Nc2ccc(C)c(S(=O)(=O)N3CCOCC3)c2)C(C)C)c1 | -5.9% | -15.8 | ? | -0.5% | ?
CCCCn1nc(C(=O)NC2CCCCCC2)c2ccccc2c1=O | 3.9% | 25.6 | 13µM* | 11.3% | ?
SMILES | HT1080 IDH1KD tx | IL-1B inflam inh | TDP1 cell noCPT | HT1080NT lethal | TDP1 cell CPT
CCCCN(C(=O)CSc1nnc(Nc2ccc(C)c(C)c2)s1)c1c(N)n(Cc2ccccc2)c(=O)[nH]c1=O | ? | -77.0* | ? | -25.7% | 18.4µM*
COc1ccccc1N(C)c1cc2c(c3c1ccn3C)C1CCC2O1 (stereo not given) | ? | 0.0 | ? | 23.1µM* | 23.1µM*
COc1cccc(NS(=O)(=O)c2ccc3c(c2)CCN3C(C)=O)c1 | -16.7% | 15.3 | 7.31µM* | -11.6% | 7.31µM*
COc1cccc(OCc2cc(C(=O)NCCc3cccc(C)n3)no2)c1 | -16.6% | 8.6 | -24.9% | -0.6% | -6.9%
O=C(OCC(=O)N1CCCC1=O)c1ccc(F)c(S(=O)(=O)N2CCOCC2)c1 | 18.0% | i | -9.5% | -0.1% | -2.9%
COc1ccc(-c2c(C)nn3c(C)cc(C)nc23)cc1 | -12.0% | -22.3 | ? | -17.0% | ?
CCCc1nc2ccccc2n2c(-c3ccc(C)cc3)c3c(=O)n(C)c(=O)n(C)c3c12 | · | · | 25.9µM* | · | 23.1µM*
COCCn1c(SCC(=O)Nc2ccc(S(N)(=O)=O)cc2)nc2ccccc21 | -0.7% | -6.8 | -22.9% | -4.9% | 0.4%
CCN1CSC(=S)N(Cc2ccccc2)C1 | 1.0% | -100.2* | 4.61µM* | -9.1% | 2.59µM*
CCC/C(=N/NC(=O)c1ccccc1Cl)c1ccccc1 | 5.9% | -6.9 | -4.1% | 5.4% | -4.7%
COc1ccc(CC(=O)Nc2cccc(-c3nnc(-c4ccc(C)cc4)o3)c2)cc1OC | ? | -99.4* | 5.17µM* | ? | 6.51µM*
COC(=O)C(C)N(C(=O)c1ccc(C(=O)c2ccccc2)cc1)c1c(C)cccc1C (stereo not given) | ? | -7.1 | 20µM* | 5.1% | 12.6µM*
COC(=O)c1c(-c2ccc(N(C)C)cc2)oc2c1C(OC)CCC2 (stereo not given) | -24.8% | -9.8 | 18.4µM* | -10.4% | ?
COc1ccc(CNC(=O)C2CCC(=O)N(C3CCCCCC3)C2)c(OC)c1 (stereo not given) | 6.6% | 12.1 | 8.2µM* | 0.6% | 16.4µM*
CC(C)(C)n1nnnc1C(c1ccc(C#N)cc1)N1CCCC2(CCCCC2)C1 (stereo not given) | 1.6% | ? | 23.1µM* | 7.8% | 20.6µM*
CCOC(=O)C1CCN(C(=O)c2sc3ncn(CC(=O)N4CCCCC4)c(=O)c3c2C)CC1 | 5.0% | 12.5 | -6.7% | 4.0% | -6.7%
C[C@H]1CN([C@@H](C)CO)C(=O)CCCn2cc(nn2)CO[C@@H]1CN(C)C(=O)c1ccncc1 | -1.6% | 2.7 | 19.9% | -7.8% | -13.5%
Cc1cc(O)ccc1NC(=O)Cc1cccc2ccccc12 | -15.9% | 11.6 | -3.7% | 0.1% | -16.0%
O=S(=O)(c1ccccc1)N1CCN(c2ccnc3cc(Cl)ccc23)CC1 | ? | -85.6* | ? | -26.6% | 16.4µM*
O=C(Nc1ccccc1O)c1cc(S(=O)(=O)N2CCOCC2)ccc1Cl | 4.9%[9.24 µM] | -9.0 | ? | 6.3% | -2.2%
Cc1ccnn1CC(=O)N1CCOc2c(cc(-c3ncc(C(F)(F)F)cc3Cl)cc2OCC2CCCO2)C1 (stereo not given) | · | · | -24.1% | · | -1.2%
Clc1ccc(Cl)c(OCCN2CCCC2)c1 | 4.2% | 1.6 | 9.8% | -1.2% | 5.5%
